Source: PubChem BioAssay
The source made the active and inactive calls. Unless noted, the rule behind the calls is not given here.

Key:
[1] = system: Wnt5a (protein binding on small-molecule microarray); test: Wnt5a binders on small-molecule microarray, primary screen, biophysical, 635/667 nm fluorescence (AID 1142); conditions: 635 nm fluorescence, higher = more signal;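 note: fluorescence read at 667 nm with signal to noise per printed feature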
[2] = cell viability in Huh7 cells, primary screen, cytotoxicity control for HCV replication inhibitor project, CellTiter-Glo luminescence, basal, 48 h (AID 1143); conditions: Huh7 HCV replicon, higher = more signal, called active from +8 up or from −8 down;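 note: Huh7 hepatoma cells carrying a hepatitis C replication reporter with no stimulus; test concentration not given here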
[3] = P. aeruginosa biofilm formation inhibitors, primary screen, PAO1 strain, BacTiter-Glo luminescence, LB-PBS (AID 1144); conditions: 12 h, higher = more signal
[4] = CREB reporter modulators without forskolin, primary screen, cell-based, PC12, CRE-LacZ reporter, unstimulated (AID 1145); conditions: no forskolin, luminescence, 4.5 h, higher = more signal, called active from +8 up or from −8 down
[5] = CREB reporter modulators under forskolin, primary screen, cell-based, PC12, CRE-LacZ reporter, forskolin-stimulated (AID 1146); conditions: luminescence, 4.5 h, higher = more signal, called active from +8 up or from −8 down;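 note: PC12 cells with 6xCRE LacZ reporter stimulated by forskolin 10 µM; beta-galactosidase reporter signal reflecting CREB driven transcription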
[6] = biological target: Streptavidin (Streptomyces avidinii) (UniProt P22629); test: streptavidin binders on small-molecule microarray, primary screen, artefact control for SMM compound annotation, biophysical, 635/667 nm fluorescence (AID 1147); conditions: streptavidin binding, higher = more signal;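 note: signal reflects streptavidin binding to arrayed compounds as a control protein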
[7] = small-molecule binders of probe aInhba, primary screen, biochemical, small-molecule microarray, 635/667 nm fluorescence (AID 1148); conditions: higher = more signal;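 note: score merges 667nm spot fluorescence with signal-to-noise for antibody binding to printed compounds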
[8] = biological target: Torsin-1A (Homo sapiens) (UniProt O14656); test: torsin A binders from cell lysate, primary screen, small-molecule microarray, wild-type, 635/667 nm (AID 1149); conditions: COS7 hTOR1A-WT lysate, 635 nm fluorescence, higher = more signal
[9] = biological target: Torsin-1A (Homo sapiens) (UniProt O14656); test: small-molecule binders of mutant TOR1A in lysate, primary screen, cell lysate, small-molecule microarray, COS7 lysate, 635/667 nm fluorescence (AID 1150); conditions: COS7 hTOR1A mutant lysate, 635 nm fluorescence, higher = more signal;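 note: score pools 667 nm emission and signal to noise measuring lysate protein binding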
[10] = system: Sonic hedgehog protein (Shh); test: small-molecule binders of Shh protein, primary screen, biochemical, small-molecule microarray, 635/667 nm fluorescence (AID 1151); conditions: small-molecule microarray binding, 635 nm fluorescence; higher = more signal;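 note: Shh protein binding to compounds spotted on small-molecule microarray slides; score combines spot fluorescence intensity with signal-to-noise across triplicate slides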
[11] = E. coli DRC41 culture turbidity changes, primary screen, E. coli filamentation inducer project, strain DRC41, OD650, 48 h (AID 1152);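 note: E. coli MC1000 strain DRC41 lacking acrAB efflux pump and sulA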; conditions: E. coli DRC41 (acrAB sulA), higher = more signal, called active from +8 up or from −8 down
[12] = small-molecule binders of probe aLefty1, primary screen, biochemical, small-molecule microarray, 635/667 nm fluorescence (AID 1153); conditions: higher = more signal;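 note: score merges spot fluorescence with signal-to-noise ratio from the scanned slide images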
[13] = PSAC antagonists in infected red cells, primary screen, cell-based, P. falciparum Indochina, OD700, 1 h (AID 1154); conditions: P. falciparum Indochina infected RBC osmotic lysis, higher = more signal, called active from +8 up or from −8 down
[14] = PSAC antagonists in infected red cells, primary screen, cell-based, P. falciparum Indochina, OD700, 2 h (AID 1155);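 note: lysis reports solute entry through the parasite surface anion channel PSAC; channel blockers reduce lysis of infected cells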; conditions: P. falciparum Indochina infected erythrocytes, osmotic lysis OD700; higher = more signal, called active from +8 up or from −8 down
[15] = osmotic lysis modulators in infected erythrocytes, primary screen, PSAC antagonist project, cell-based, P. falciparum Indochina, OD700, 3 h (AID 1156); conditions: higher = more signal, called active from +8 up or from −8 down
[16] = PSAC antagonists in infected red cells, primary screen, cell-based, P. falciparum Indochina, OD700, 18 h (AID 1157); conditions: P. falciparum Indochina infected erythrocytes, osmotic lysis OD700, 18 h; higher = more signal, called active from +8 up or from −8 down
[17] = modulators of S6 phosphorylation in cells, primary screen, cell-based, A549, cytoblot, luminescence, serum-stimulated (AID 1158); conditions: A549 phospho-S6 cytoblot, 5 h, higher = more signal;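 note: serum-stimulated A549 lung adenocarcinoma cells; signal is phosphorylated S6 detected by cytoblot immunostaining with HRP secondary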
[18] = biological target: NADPH oxidase 2 (Homo sapiens) (UniProt P04839); test: NOX2-dependent H2O2 signal modulators, primary screen, NOX inhibitor project, cell-based, HEK293-NOX2, PMA-stimulated, Amplex Red fluorescence (AID 1159); conditions: 45 min, higher = more signal, called active from +8 up or from −8 down; note: test concentration not given here
[19] = biological target: NADPH oxidase 4 (Homo sapiens) (UniProt Q9NPH5); test: NOX4-dependent H2O2 signal modulators, primary screen, NOX inhibitor project, cell-based, HEK293-NOX4, tetracycline-induced, Amplex Red fluorescence (AID 1160); conditions: 45 min, higher = more signal, called active from +8 up or from −8 down
[20] = biological target: NADPH oxidase 5 (Homo sapiens) (UniProt Q96PH1); test: NOX5-dependent H2O2 signal modulators, primary screen, NOX inhibitor project, cell-based, HEK293-NOX5, Amplex Red fluorescence (AID 1161); conditions: HEK293-NOX5, ionomycin, 45 min, higher = more signal
Chain of NADPH oxidase 5 (Homo sapiens) (Q96PH1 whole entry, looked up): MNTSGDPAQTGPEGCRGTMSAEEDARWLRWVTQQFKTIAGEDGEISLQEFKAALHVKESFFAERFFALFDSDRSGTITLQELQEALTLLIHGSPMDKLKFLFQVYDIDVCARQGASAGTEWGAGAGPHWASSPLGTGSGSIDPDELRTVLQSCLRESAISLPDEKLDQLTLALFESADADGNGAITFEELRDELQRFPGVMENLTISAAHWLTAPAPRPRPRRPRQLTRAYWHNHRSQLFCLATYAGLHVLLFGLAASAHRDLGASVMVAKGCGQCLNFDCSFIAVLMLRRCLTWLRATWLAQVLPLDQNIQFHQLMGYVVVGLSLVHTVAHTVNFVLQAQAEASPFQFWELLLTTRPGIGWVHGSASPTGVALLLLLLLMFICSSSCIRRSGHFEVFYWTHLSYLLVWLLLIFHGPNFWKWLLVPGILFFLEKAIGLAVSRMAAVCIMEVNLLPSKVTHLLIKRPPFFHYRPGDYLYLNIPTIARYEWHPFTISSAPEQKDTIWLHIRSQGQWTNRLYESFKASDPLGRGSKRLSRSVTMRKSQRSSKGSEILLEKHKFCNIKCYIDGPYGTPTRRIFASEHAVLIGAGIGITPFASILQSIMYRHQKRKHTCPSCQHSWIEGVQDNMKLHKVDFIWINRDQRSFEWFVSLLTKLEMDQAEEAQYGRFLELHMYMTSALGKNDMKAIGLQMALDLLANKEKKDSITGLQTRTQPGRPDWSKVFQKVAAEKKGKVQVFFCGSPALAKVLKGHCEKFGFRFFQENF

Chain of Streptavidin (Streptomyces avidinii) (P22629 whole entry, looked up): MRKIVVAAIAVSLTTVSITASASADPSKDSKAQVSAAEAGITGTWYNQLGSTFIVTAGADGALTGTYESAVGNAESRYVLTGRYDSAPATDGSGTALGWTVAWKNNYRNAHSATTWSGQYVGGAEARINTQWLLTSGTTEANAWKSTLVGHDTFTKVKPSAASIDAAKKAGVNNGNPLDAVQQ
Chain of NADPH oxidase 2 (Homo sapiens) (P04839 whole entry, looked up): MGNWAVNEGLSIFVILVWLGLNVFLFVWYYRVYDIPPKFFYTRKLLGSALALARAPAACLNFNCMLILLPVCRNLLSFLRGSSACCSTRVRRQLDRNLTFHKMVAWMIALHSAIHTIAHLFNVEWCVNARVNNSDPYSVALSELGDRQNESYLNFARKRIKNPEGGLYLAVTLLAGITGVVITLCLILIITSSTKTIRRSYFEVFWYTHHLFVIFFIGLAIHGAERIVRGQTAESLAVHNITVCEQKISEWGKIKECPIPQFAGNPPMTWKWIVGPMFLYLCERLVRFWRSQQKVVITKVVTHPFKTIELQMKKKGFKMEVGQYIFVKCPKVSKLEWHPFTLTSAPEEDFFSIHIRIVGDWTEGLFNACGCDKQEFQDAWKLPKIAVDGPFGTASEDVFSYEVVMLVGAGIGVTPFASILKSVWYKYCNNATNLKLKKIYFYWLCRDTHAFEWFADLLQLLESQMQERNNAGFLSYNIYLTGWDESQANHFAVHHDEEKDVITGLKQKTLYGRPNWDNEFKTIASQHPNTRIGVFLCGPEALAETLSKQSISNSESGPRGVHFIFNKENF
Chain of NADPH oxidase 4 (Homo sapiens) (Q9NPH5 whole entry, looked up): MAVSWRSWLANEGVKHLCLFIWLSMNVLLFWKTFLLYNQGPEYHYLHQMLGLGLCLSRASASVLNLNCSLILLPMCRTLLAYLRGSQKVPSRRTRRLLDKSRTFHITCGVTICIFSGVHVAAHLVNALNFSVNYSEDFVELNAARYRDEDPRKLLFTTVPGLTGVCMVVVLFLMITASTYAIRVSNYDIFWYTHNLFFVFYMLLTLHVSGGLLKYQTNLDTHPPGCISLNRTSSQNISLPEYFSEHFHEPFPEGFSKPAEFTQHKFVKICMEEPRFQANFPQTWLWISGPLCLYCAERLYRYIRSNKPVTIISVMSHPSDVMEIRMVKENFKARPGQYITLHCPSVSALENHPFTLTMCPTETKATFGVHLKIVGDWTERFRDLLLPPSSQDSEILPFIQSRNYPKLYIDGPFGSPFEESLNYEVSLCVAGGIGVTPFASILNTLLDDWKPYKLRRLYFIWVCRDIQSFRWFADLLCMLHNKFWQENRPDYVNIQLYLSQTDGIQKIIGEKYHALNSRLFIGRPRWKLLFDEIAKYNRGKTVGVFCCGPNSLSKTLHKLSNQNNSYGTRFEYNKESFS
Chain of Torsin-1A (Homo sapiens) (O14656 whole entry, looked up): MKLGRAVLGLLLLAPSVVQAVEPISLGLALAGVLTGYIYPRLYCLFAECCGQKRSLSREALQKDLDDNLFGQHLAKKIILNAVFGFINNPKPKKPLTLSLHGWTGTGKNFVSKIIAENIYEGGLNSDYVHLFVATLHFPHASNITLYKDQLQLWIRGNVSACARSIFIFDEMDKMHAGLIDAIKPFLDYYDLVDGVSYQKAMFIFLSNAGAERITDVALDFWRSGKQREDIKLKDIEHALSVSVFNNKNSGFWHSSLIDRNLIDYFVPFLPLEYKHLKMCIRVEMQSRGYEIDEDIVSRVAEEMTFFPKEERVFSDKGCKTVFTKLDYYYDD

CN(C)c1ccc(C(O)C2C=CC3C(=O)N(Cc4ccccc4)C(=O)C3N2n2cnnc2)cc1 (stereo not given)
composite z-score [1]: -0.347
z-score [2]: 0.166 (inactive)
z-score [3]: -1.85 (inactive)
z-score [4]: -1.09 (inactive)
z-score [5]: -0.607 (inactive)
composite z-score [6]: 0.143
composite z-score [7]: -0.149
composite z-score [8]: 0.131
composite z-score [9]: -0.243
composite z-score [10]: -0.11
z-score [11]: 1.3 (inactive)
composite z-score [12]: -0.115
z-score [13]: 0.0651 (inactive)
z-score [14]: -0.318 (inactive)
z-score [15]: 0.747 (inactive)
z-score [16]: -0.553 (inactive)
z-score [17]: 1.02
z-score [18]: 0.683 (inactive)
z-score [19]: -0.524 (inactive)
z-score [20]: 0.36

COc1ccc(C#Cc2ccc3c(c2)[C@]2(C(=O)N3)[C@H](C(=O)O)[C@H]3C(=O)O[C@H](c4ccccc4)[C@H](c4ccccc4)N3[C@@H]2c2ccccc2OCCO)cc1
composite z-score [1]: 0.119
z-score [2]: -5.87 (inactive)
z-score [3]: -1.75 (inactive)
z-score [4]: 1.43 (inactive)
z-score [5]: 4.81 (inactive)
composite z-score [6]: 0.904
composite z-score [7]: -0.413
composite z-score [8]: 0.65
composite z-score [9]: 0.643
composite z-score [10]: 1.63
z-score [11]: 0.987 (inactive)
composite z-score [12]: -0.707
z-score [13]: -0.357 (inactive)
z-score [14]: -0.566 (inactive)
z-score [15]: -10.3 (active)
z-score [16]: -2.29 (inactive)
z-score [17]: 1.56
z-score [18]: 2.09 (inactive)
z-score [19]: -0.415 (inactive)
z-score [20]: -2.32

COC(=O)c1cccc([C@H]2OC(=CC(=O)OC(C)C)C[C@@H](c3cccc(C(=O)OC)c3)O2)c1
composite z-score [1]: 1.19
z-score [2]: -2.17 (inactive)
z-score [3]: 0.111 (inactive)
z-score [4]: 1.26 (inactive)
z-score [5]: 1.05 (inactive)
composite z-score [6]: 1.21
composite z-score [7]: 0.0649
composite z-score [8]: 1.64
composite z-score [9]: 1.53
composite z-score [10]: 1
z-score [11]: -0.576 (inactive)
composite z-score [12]: 0.635
z-score [13]: 18.5 (active)
z-score [14]: 3.17 (inactive)
z-score [15]: 0.487 (inactive)
z-score [16]: 0.683 (inactive)
z-score [17]: 0.0055
z-score [18]: -0.679 (inactive)
z-score [19]: -1.6 (inactive)
z-score [20]: -2.04

CCOC(=O)C1=CC[C@@H](c2ccccc2)N(S(=O)(=O)c2ccc(C)cc2)[C@H]1c1ccccc1I
composite z-score [1]: 0.296
z-score [2]: -2.69 (inactive)
z-score [3]: 0.366 (inactive)
z-score [4]: 0.566 (inactive)
z-score [5]: -0.226 (inactive)
composite z-score [6]: 0.864
composite z-score [7]: 0.849
composite z-score [8]: -0.315
composite z-score [9]: 0.507
composite z-score [10]: 0.239
z-score [11]: -0.801 (inactive)
composite z-score [12]: 1.24
z-score [13]: 1.18 (inactive)
z-score [14]: 0.948 (inactive)
z-score [15]: -0.597 (inactive)
z-score [16]: 0.631 (inactive)
z-score [17]: -0.94
z-score [18]: 0.62 (inactive)
z-score [19]: 0.205 (inactive)
z-score [20]: 0.721

CN1C(=O)[C@@H]2[C@@H](CC(COc3ccccc3)=C3[C@@H](CCc4ccccc4)OB(O)C[C@@H]32)C1=O
composite z-score [1]: 0.0305
z-score [2]: -0.706 (inactive)
z-score [3]: 0.32 (inactive)
z-score [4]: 1.76 (inactive)
z-score [5]: 0.89 (inactive)
composite z-score [6]: -0.156
composite z-score [7]: -0.128
composite z-score [8]: 0.179
composite z-score [9]: 0.0191
composite z-score [10]: 0.394
z-score [11]: -0.759 (inactive)
composite z-score [12]: -0.191
z-score [13]: 4.5 (inactive)
z-score [14]: 0.626 (inactive)
z-score [15]: -0.488 (inactive)
z-score [16]: 0.133 (inactive)
z-score [17]: -0.202
z-score [18]: 0.693 (inactive)
z-score [19]: 0.41 (inactive)
z-score [20]: 0.82

CC(=O)NCCCC[C@@H]1NC(=O)[C@H]2C[C@@H](C(=O)NCCCCCCNC(=O)CS)[C@@H](c3cccc(OCCO)c3)N2C1=O
composite z-score [1]: 0.538
z-score [2]: 0.348 (inactive)
z-score [3]: -0.286 (inactive)
z-score [4]: -0.813 (inactive)
z-score [5]: -0.78 (inactive)
composite z-score [6]: -0.64
composite z-score [7]: -0.0448
composite z-score [8]: 1.43
composite z-score [9]: 1.22
composite z-score [10]: 1.32
z-score [11]: -0.337 (inactive)
composite z-score [12]: -0.101
z-score [13]: 3.07 (inactive)
z-score [14]: 0.858 (inactive)
z-score [15]: 1.18 (inactive)
z-score [16]: 0.448 (inactive)
z-score [17]: -0.754
z-score [18]: 1.6 (inactive)
z-score [19]: -0.667 (inactive)
z-score [20]: 0.443

CCCNC(=O)[C@@]1(c2ccc([N+](=O)[O-])cc2)CC(=O)N(C(C)C)[C@@H]1c1ccc(CO)cc1
composite z-score [1]: -0.47
z-score [2]: -1.22 (inactive)
z-score [3]: 0.313 (inactive)
z-score [4]: 0.558 (inactive)
z-score [5]: 0.282 (inactive)
composite z-score [6]: -1.07
composite z-score [7]: -0.153
composite z-score [8]: -2.12
composite z-score [9]: -0.42
composite z-score [10]: -0.738
z-score [11]: -0.169 (inactive)
composite z-score [12]: -0.207
z-score [13]: 1.4 (inactive)
z-score [14]: -0.366 (inactive)
z-score [15]: 1.18 (inactive)
z-score [16]: 0.205 (inactive)
z-score [17]: 0.0662
z-score [18]: -0.144 (inactive)
z-score [19]: 0.069 (inactive)
z-score [20]: -1.85

COCCOC(=O)N1C(=O)[C@@]2(c3cc(C#CCCO)ccc31)[C@H](c1ccc(OCCO)cc1)N1[C@H](c3ccccc3)[C@H](c3ccccc3)OC(=O)[C@H]1[C@@H]2C(=O)N1CCCCCCC1
composite z-score [1]: 0.827
z-score [2]: -1.31 (inactive)
z-score [3]: 0.542 (inactive)
z-score [4]: -0.459 (inactive)
z-score [5]: 2.51 (inactive)
composite z-score [6]: 1.79
composite z-score [7]: 1.48
composite z-score [8]: 0.862
composite z-score [9]: 0.726
composite z-score [10]: 1.97
z-score [11]: -0.453 (inactive)
composite z-score [12]: 2.13
z-score [13]: 1.96 (inactive)
z-score [14]: 0.877 (inactive)
z-score [15]: -0.564 (inactive)
z-score [16]: 0.115 (inactive)
z-score [17]: -0.23
z-score [18]: 1.5 (inactive)
z-score [19]: 1.02 (inactive)
z-score [20]: 1.86
